# HT1080-NT tox – kills 2HG-producing HT-1080-NT fibrosarcoma cells | AID 686970 | HT-1080-NT fibrosarcoma viability, CellTiter-Glo ATP luminescence, 48 h | actives 1.6% (n = 360,000) | Potency, µM (top dose mostly 46.1 µM), inactives show at the highest dose activity, negative = less viability, usual class: cytotoxic;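 note: NT is the 2HG producing partner of a matched IDH1 knockdown line; 0% = DMSO-treated cells and -100% = media-only wells without cells; nearly all actives have a fitted effect of over 55% in size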
#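 Luminescent CellTiter-Glo readout after 48 hours of compound exposure at 37 degrees C defined viability of HT-1080-NT cells. Activity was normalized to DMSO wells and cell-free media wells; concentration-response curves were fitted and assigned curve classes.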
# HT1080 IDH1KD tx – toxicity to HT-1080 IDH1 knockdown cells (counter line) | Potency, µM (highest dose often 46.1 µM), for the others: top-dose activity, negative = toxicity, usual class: cytotoxic | HT-1080 IDH1 knockdown viability, ATP luminescence, 48 h | actives 2% (n = 360,000);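 note: 0% = DMSO wells and -100% = cell-free medium wells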
#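 Knockdown cells (IDH1KD HT-1080) received compounds 2 h after plating at 750 cells/well and were kept 48 h at 37 °C in 5% FBS RPMI. A CellTiter-Glo luminescence read gave % activity for curve fitting.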
# DT40 TDP1 CPT – growth inhibition of DT40 Tdp1-/-;hTDP1 cells with camptothecin (screen for TDP1 inhibitors); chicken DT40 Tdp1-/-;hTDP1 cells + 20 nM CPT, ATP luminescence, 48 h; actives 12% (n = 420,000); Potency, µM (top dose mostly 46.2 µM), inactives show top-dose activity change, negative = growth inhibition, most hits filed as inhibitors; AID 686979; note: nearly all actives have a fitted effect of over 55% in size
#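 Chicken DT40 Tdp1-/- cells stably complemented with human TDP1 were seeded at 400 cells/well in medium containing 20 nM camptothecin, exposed to pin-transferred compounds, and grown at 37 °C for at least 48 hr. Viability was read as ATP luminescence.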
# KB-V1 MDR tox – KB-V1 MDR subline cytotoxicity; KB-V1 MDR cells viability, CellTiter-Glo, 72 h; Potency, µM (highest dose often 46.1 µM), hits mostly cytotoxic; actives 3.4% (n = 400,000); note: nearly all actives have a fitted effect of over 60% in size
#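 KB-V1, DMEM (no phenol red) + 10% FBS; cpd pin-transferred, titration series; 72 h, 37 degrees C; CellTiter-Glo, luminescence. Data normalized, curve-fit.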
# DT40 TDP1 no CPT – qHTS for Inhibitors of human tyrosyl-DNA phosphodiesterase 1 (TDP1): qHTS in cells in absence of CPT; Potency, µM (top dose mostly 46.2 µM), inactives show at the highest dose activity change, negative = growth inhibition, actives largely listed as inhibitors; AID 686978, 2013; actives 15% (n = 420,000); DT40 Tdp1-/- hTDP1 cells, no CPT, ATP luminescence, 48 h; note: nearly all actives have a fitted effect of over 55% in size
#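 Luminescent ATP content (CellTiter-Glo) served as the growth readout. Knockout chicken DT40 cells expressing human TDP1 were exposed to compounds without camptothecin for a minimum 48 hr at 37 °C.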
# KB-3-1 tox – kills parental KB-3-1 adenocarcinoma cells. KB-3-1 viability, CellTiter-Glo ATP luminescence, 72 h. Potency, µM (doses to about 46.1 µM), hits mostly cytotoxic. actives 1.4% (n = 400,000). AID 1347075; note: nearly all actives have a fitted effect of over 60% in size
#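 Viability of parental KB-3-1 cells, measured by CellTiter-Glo luminescence, followed a 72 h incubation at 37 °C with pinned compounds in phenol-red-free DMEM containing 10% FBS.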
# * = called active by the depositor; i = inactive; u = inconclusive; x = not tested or not shown; [ ] = another dose, or the depositor's remark. Compounds with a hit are over-represented: about 19% of the library has one in this group of screens. Calls come from the whole dose curve; as a rule, active = well fitted curve in the direction sought with a large enough effect; inconclusive = small, poorly fitted or top-dose-only effect, or another doubt; inactive = no such curve, though single readings can be large; an effect the other way counts as inactive or inconclusive. Unless noted, % is set by controls: 0 for no effect and ±100 for the full control effect; potency is the fitted concentration of half-maximal effect.
SMILES,HT1080-NT tox,HT1080 IDH1KD tx,DT40 TDP1 CPT,KB-V1 MDR tox,DT40 TDP1 no CPT,KB-3-1 tox
CC(=O)c1c(C)nn(CC(O)COc2ccc3ccccc3c2)c1C (configuration not stated),0%,-11%,u,7.3µM*,26µM*,i
O=C(c1noc2c1CCc1ccccc1-2)N1CCOCC1,2%,-20%,-14%,16µM*,-23%,i
COc1cccc(NC(=O)CN(C)C(=O)/C=C/c2cn(-c3ccccc3)nc2-c2ccc(C)cc2)c1,-6%,-14%,u,i,u,i
O=C(Cc1ccccc1Cl)Nc1nc2ccccc2[nH]1,-25%,u,-3%,i,u,i
Cc1ccc(OCc2nc(-c3ccc(C(=O)NCc4ccc(OC(C)C)cc4)cc3)oc2C)cc1,x,x,u,i,21µM*,i
CCCCCc1cc(=O)oc2c(C(CCN3CCCC(C)C3)c3ccc(OC)cc3)c(OC)cc(OC)c12 (configuration not stated),-11%,-13%,u,i,23µM*,u
COc1cc(Cn2c3ccc(NC(=O)CC(C)(C)C)cc3c(=O)n2C)ccc1F,4%,7%,u,i,u,i
COc1ccc(NS(=O)(=O)c2cc(NC(=O)c3ccc(=O)[nH]c3)ccc2N2CCCC2)cc1,u,2.1µM*,4.1µM*,i,7.3µM*,3.7µM*
O=C(O)CC(=O)NC12CC3CC(CC(C3)C1)C2,6%,5%,-3%,u,2%,i
COc1ccc(-c2csc3ncnc(Oc4cccc5ccc(C)nc45)c23)cc1,-5%,-29%,16µM*,i,u,i
Cc1ccc(N(CCC#N)C(=O)CCl)cc1C,9.2µM*,13µM*,u,u,7.3µM*,u
CCOC(=O)C(=O)N(C)c1c(CC)nc2c(OCc3ccccc3C)cccn12,14%,8%,-24%,i,-22%,i
CCN1C(=O)c2cccc3c(S(=O)(=O)N(C)C)ccc1c23,-5%,-16%,u,13µM*,u,i
CC(C)(C)OC(=O)C1=CC[C@@H](c2ccc(Cl)c(Cl)c2)N(S(=O)(=O)c2ccc(F)cc2)[C@H]1c1cccc(F)c1,16%,22%,u,i,15µM*,i
Oc1ccccc1C(Nc1nccs1)c1ccc2cccnc2c1O (configuration not stated),u,7.3µM*,3.7µM*,12µM*,2.6µM*,2.3µM*
CCn1c(SCc2ccc(F)cc2)nnc1-c1nn(-c2ccccc2)ccc1=O,-2%,0%,u,i,-7%,i
CCOC(=O)c1c(C)oc2ncnc(Nc3cccc(C(F)(F)F)c3)c12,x,x,-1%,u,6%,i
O=C(Nc1cnc(N2CCN(c3ccccc3)CC2)c(C(=O)O)c1)c1cccs1,x,x,3%,u,-21%,i
CCOc1ccccc1NC(=O)c1cc(C(=O)c2cc(OC)ccc2O)coc1=N,-3%,1%,-21%,12µM*,u,i
CSC1=N/C(=C\c2ccc(F)cc2)C(=O)S1,0%,-3%,1%,i,-22%,i
CCOC(=O)c1c(NC(=O)C2=COCCO2)sc2c1CCN(C(=O)OC)C2,10%,1%,u,u,18µM*,i
Cn1c(C(=O)N2CCN(C(=O)c3ccco3)CC2)cc2c(=O)n(C)c3ccccc3c21,4%,7%,-11%,i,u,i
CC(C)CC(NS(=O)(=O)c1ccccc1)C(=O)O (configuration not stated),1%,17%,-22%,i,-7%,i
CC(=O)Cc1nsc(NC(=O)c2cc(-c3cccc(C(F)(F)F)c3)oc2C)n1,-8%,u,-27%,i,u,i
Cc1ccc(S(=O)(=O)N2CCCC2C(=O)Nc2ccc(Br)cc2)cc1 (configuration not stated),x,x,u,x,15µM*,x
SMILES,HT1080-NT tox,HT1080 IDH1KD tx,DT40 TDP1 CPT,KB-V1 MDR tox,DT40 TDP1 no CPT,KB-3-1 tox
Cc1c(OCC(F)(F)F)ccnc1CSc1nc2ccccc2[nH]1,-20%,-28%,u,u,23µM*,i
Cc1ccc(NC(=O)COc2ncnc3ccccc23)cc1S(=O)(=O)N1CCOCC1,2%,10%,-31%,i,u,i
COc1ccc(-c2cc(-c3ccc(C)cc3)nc(SCc3nnc(-c4ccccc4)o3)c2C#N)cc1OC,4%,1%,u,i,-30%,u
O=C1N[C@@H](Cc2c[nH]c3ccccc23)COC(=O)[C@@H](Cc2ccc(F)cc2)C/C=C\C[C@H]1CC(=O)N(CCO)Cc1ccccc1,-18%,u,u,i,21µM*,u
CC(C)(C)C(=O)n1nc(-c2ccccc2)oc1=O,-1%,-16%,-1%,i,-8%,i
CCOc1cccc2sc(N(CCCN(C)C)C(=O)c3ccc(S(=O)(=O)N(CC)Cc4ccccc4)cc3)nc12,u,23µM*,u,10µM*,u,u
CC(=N)c1c(O)c2ccccc2oc1=O,6%,-7%,-7%,i,14%,i
Cc1ccc(NC(=O)Cn2nnc(C(=O)NCc3ccc4c(c3)OCO4)c2N)cc1Cl,x,x,-11%,x,5%,x
Cc1cccc(Nc2cc(C)nc3nc(Cc4ccc(Cl)cc4)nn23)c1,x,x,21µM*,i,u,i
O=C(O)C(Cc1ccccc1)N1C(=O)C2C3CCC(C3)C2C1=O (configuration not stated),-5%,-5%,-16%,i,-6%,i
Cc1ccccc1C(=O)Nc1ccc(C(=O)NNC(=O)CCCOc2ccc(Cl)cc2Cl)cc1,-14%,-18%,u,i,-23%,i
CCC1=Nc2cc(C(=O)NC3CCCC3)ccc2Sc2ccc(Cl)cc21,x,x,0.92µM*,2.9µM*,0.92µM*,5.8µM*
Cc1ccc(Cl)cc1N1CCN(C(=O)c2ccc3c(c2)N(Cc2ccccc2F)C(=O)c2ccccc2S3(=O)=O)CC1,x,x,-18%,i,u,i
Cc1ccc(S(=O)(=O)NC2c3cccc4cccc(c34)C2Sc2n[nH]c(N)n2)cc1 (configuration not stated),u,u,21µM*,i,16µM*,i
